# Experimental data as given in article PMC7862700, “An all-to-all approach to the identification of sequence-specific readers for epigenetic DNA modifications on cytosine”.
# What was measured:
# Assay in all cases: DAPPL (digital affinity profiling via proximity ligation, sequencing); 10 mM Tris-HCl pH 7.5, 50 mM NaCl, 1 mM DTT, 4% glycerol, room temperature, 30 min; GST-TFs on glutathione beads, 16-mer random dsDNA library, 0.1% formaldehyde crosslink after washing; high values mean tight binding
# FEV = biological target: T1, FEV (Homo sapiens, UniProt Q99581 1-238); conditions: protein: recombinant; tags: N-terminal GST; dsDNA, one strand shown
# T1 sequence: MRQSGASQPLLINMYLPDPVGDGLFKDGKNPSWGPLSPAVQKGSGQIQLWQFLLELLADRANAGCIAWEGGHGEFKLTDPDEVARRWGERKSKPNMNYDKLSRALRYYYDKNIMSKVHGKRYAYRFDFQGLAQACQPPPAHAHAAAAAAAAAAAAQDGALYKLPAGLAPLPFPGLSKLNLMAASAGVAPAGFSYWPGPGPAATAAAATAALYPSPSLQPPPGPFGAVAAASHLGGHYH
# Summary of the method: (§1)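 Human transcription factors were made in yeast as GST fusions, captured on glutathione beads and barcoded with DNA. With a tag-only sample included, the pool was incubated with 200 nmole of a random double-stranded 16-mer DNA library in Tris/NaCl/DTT/glycerol buffer at room temperature for 30 min, then crosslinked with 0.1% formaldehyde after washing, ligated by proximity, amplified and sequenced. For binding signal, each hexamer's read frequency for a factor is divided by its frequency for the tag-only sample.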
# ETV5 = ETV5 (Homo sapiens, UniProt P41161 1-510); conditions: protein: recombinant; tags: N-terminal GST; dsDNA, one strand shown
# Chain of ETV5 (P41161 whole entry): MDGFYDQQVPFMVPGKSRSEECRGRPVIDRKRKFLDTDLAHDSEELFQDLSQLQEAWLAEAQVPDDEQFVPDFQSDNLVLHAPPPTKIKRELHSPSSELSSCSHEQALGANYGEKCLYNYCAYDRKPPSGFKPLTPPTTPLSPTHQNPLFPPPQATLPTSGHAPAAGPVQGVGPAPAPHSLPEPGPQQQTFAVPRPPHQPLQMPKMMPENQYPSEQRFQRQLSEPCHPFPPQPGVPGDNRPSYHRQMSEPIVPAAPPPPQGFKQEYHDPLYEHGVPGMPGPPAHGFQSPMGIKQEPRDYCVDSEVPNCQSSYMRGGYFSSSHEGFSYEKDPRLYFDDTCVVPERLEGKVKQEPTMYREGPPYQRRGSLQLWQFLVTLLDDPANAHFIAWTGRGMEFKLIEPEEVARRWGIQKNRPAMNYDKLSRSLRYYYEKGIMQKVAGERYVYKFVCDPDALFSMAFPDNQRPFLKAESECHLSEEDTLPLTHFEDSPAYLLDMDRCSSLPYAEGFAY
# Summary of the method: as §1
# HSF1 = HSF1 (Homo sapiens, UniProt Q00613 1-529); conditions: protein: recombinant; tags: N-terminal GST; chain copies: 3; dsDNA, one strand shown
# Chain of HSF1 (Q00613 whole entry): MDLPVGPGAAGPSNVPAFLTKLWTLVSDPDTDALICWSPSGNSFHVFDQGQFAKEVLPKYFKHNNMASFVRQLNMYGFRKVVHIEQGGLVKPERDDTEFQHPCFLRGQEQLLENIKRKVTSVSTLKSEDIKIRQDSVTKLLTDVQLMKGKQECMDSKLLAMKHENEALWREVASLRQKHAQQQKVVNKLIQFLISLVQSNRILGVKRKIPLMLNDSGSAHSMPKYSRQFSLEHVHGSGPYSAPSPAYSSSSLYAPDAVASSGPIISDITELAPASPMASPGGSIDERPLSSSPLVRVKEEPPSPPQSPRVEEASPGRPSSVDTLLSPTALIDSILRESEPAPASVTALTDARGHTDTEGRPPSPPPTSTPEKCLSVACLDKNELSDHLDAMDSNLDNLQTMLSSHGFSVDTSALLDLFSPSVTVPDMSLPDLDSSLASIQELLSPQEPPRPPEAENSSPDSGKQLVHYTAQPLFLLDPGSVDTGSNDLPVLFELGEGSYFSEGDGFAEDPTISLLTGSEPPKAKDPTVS
# Summary of the method: as §1
# SPIC = biological target: T2, SPIC (Homo sapiens, UniProt Q8N5J4 1-248); conditions: protein: recombinant; tags: N-terminal GST; dsDNA, one strand shown
# T2 sequence: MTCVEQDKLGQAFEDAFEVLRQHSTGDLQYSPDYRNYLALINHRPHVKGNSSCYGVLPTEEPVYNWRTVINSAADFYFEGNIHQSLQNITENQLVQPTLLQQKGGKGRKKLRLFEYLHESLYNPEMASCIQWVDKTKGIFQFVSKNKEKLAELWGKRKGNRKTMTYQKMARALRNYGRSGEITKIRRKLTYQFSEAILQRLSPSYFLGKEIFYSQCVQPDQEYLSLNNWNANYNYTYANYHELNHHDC
# Summary of the method: as §1
# ELF4 = ELF4 (Homo sapiens, UniProt Q99607 1-663); conditions: protein: recombinant; tags: N-terminal GST; dsDNA, one strand shown
# Chain of ELF4 (Q99607 whole entry): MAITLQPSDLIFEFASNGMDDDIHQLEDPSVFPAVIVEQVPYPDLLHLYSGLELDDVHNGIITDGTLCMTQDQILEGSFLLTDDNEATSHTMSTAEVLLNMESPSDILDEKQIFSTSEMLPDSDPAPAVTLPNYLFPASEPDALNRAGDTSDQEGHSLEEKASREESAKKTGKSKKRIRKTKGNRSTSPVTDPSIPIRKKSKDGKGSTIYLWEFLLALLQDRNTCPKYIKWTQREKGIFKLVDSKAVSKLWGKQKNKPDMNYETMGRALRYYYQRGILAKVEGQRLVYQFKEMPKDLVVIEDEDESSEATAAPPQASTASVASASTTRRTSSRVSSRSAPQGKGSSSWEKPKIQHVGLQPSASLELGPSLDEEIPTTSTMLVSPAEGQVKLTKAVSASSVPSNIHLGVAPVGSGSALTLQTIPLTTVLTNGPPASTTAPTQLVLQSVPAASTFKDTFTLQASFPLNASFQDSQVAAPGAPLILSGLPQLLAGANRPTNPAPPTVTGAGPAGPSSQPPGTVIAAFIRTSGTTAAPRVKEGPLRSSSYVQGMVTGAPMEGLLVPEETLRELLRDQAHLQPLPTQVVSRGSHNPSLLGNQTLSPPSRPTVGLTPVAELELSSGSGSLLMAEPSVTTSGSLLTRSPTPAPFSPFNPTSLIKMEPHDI
# Summary of the method: as §1
# ELK4 = biological target: T3, ELK4 (Homo sapiens, UniProt P28324-2 1-405); conditions: protein: recombinant; tags: N-terminal GST; dsDNA, one strand shown
# T3 sequence: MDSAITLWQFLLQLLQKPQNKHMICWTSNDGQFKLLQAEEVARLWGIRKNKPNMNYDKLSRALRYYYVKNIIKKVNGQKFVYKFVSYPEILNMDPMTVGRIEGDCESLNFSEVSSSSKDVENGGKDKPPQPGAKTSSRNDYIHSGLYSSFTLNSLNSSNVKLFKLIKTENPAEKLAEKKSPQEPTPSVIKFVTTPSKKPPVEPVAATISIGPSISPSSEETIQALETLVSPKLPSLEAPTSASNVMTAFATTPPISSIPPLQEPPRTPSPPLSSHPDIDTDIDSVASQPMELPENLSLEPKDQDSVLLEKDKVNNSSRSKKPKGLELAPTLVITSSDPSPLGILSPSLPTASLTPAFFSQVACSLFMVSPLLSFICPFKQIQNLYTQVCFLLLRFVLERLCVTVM
# Summary of the method: as §1
# ETV2 = biological target: T4, ETV2 (Homo sapiens, UniProt O00321 1-342); conditions: protein: recombinant; tags: N-terminal GST; dsDNA, one strand shown
# T4 sequence: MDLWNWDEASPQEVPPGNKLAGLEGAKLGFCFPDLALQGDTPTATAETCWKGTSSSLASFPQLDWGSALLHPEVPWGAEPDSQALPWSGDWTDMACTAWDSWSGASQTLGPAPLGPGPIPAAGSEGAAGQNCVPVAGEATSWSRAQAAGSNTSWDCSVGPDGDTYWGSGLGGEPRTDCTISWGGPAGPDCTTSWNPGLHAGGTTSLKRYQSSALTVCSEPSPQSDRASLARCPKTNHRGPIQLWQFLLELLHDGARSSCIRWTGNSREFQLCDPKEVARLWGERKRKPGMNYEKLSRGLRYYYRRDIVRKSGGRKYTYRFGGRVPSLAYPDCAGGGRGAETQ
# Summary of the method: as §1
# ELF3 = biological target: T5, ELF3 (Homo sapiens, UniProt P78545 1-371); conditions: protein: recombinant; tags: N-terminal GST; dsDNA, one strand shown
# T5 sequence: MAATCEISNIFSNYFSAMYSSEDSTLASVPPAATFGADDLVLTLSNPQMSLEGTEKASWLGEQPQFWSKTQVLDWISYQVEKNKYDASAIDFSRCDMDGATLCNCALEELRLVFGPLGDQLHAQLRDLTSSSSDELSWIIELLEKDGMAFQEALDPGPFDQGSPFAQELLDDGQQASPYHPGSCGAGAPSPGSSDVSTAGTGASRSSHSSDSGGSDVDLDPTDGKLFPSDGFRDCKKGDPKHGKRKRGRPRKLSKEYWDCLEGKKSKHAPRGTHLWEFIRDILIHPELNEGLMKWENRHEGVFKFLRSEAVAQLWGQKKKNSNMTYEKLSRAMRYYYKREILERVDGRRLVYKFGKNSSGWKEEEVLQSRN
# Summary of the method: as §1
# CRX = CRX (Homo sapiens, UniProt O43186 1-299); conditions: protein: recombinant; tags: N-terminal GST; dsDNA, one strand shown
# Chain of CRX (O43186 whole entry): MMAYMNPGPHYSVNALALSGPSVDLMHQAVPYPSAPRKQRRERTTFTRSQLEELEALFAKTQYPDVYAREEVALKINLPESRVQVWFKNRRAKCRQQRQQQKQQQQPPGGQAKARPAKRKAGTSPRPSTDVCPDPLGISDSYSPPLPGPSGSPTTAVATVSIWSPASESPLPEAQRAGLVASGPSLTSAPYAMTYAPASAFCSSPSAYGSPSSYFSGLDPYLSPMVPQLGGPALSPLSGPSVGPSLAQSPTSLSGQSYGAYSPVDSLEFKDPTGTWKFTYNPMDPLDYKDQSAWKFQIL
# Summary of the method: as §1
sequence,measurement,setting,value
TCCTTT,binding signal,FEV,"1.69 fold enrichment (6-mer frequency, TF over GST control)"
same,binding signal,ETV5,"1.69 fold enrichment (6-mer frequency, TF over GST control)"
same,binding signal,HSF1,"1.57 fold enrichment (6-mer frequency, TF over GST control)"
same,binding signal,SPIC,"1.76 fold enrichment (6-mer frequency, TF over GST control)"
same,binding signal,ELF4,"1.77 fold enrichment (6-mer frequency, TF over GST control)"
same,binding signal,ELK4,"1.62 fold enrichment (6-mer frequency, TF over GST control)"
same,binding signal,ETV2,"1.47 fold enrichment (6-mer frequency, TF over GST control)"
same,binding signal,ELF3,"1.78 fold enrichment (6-mer frequency, TF over GST control)"
same,binding signal,CRX,"1.67 fold enrichment (6-mer frequency, TF over GST control)"
